Reference: PubChem BioAssay (NCI)
Compounds without any hit were thinned out: in the full panel of roughly 83,000, 20% have a hit.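 Step 1: grow cells in 96-well plates. Step 2: add test compound at a single concentration. Step 3: incubate 48 h. Step 4: record percent growth.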 The source made the active and inactive calls. How the source made its calls: active means growth percent below 10; inactive means the rest.

How the values were obtained:
Test in all cases: NCI-60 one-dose screen, 48 h (100 = growth as untreated, 0 = no growth, -100 = all killed)
Settings in all cases: 10 µM unless noted
DU-145 prostate = test system: DU-145 prostate
K-562 leukemia = test system: K-562 leukemia
MALME-3M melanoma = test system: MALME-3M melanoma
MDA-MB-231 breast = test system: MDA-MB-231 breast
RXF 393 renal = test system: RXF 393 renal
SF-268 CNS = test system: SF-268 CNS
SF-539 CNS = test system: SF-539 CNS
UACC-257 melanoma = test system: UACC-257 melanoma
M14 melanoma = test system: M14 melanoma
HCT-15 colon = test system: HCT-15 colon
HT29 colon = test system: HT29 colon
SNB-75 CNS = test system: SNB-75 CNS
SNB-19 CNS = test system: SNB-19 CNS
PC-3 prostate = test system: PC-3 prostate
SK-MEL-5 melanoma = test system: SK-MEL-5 melanoma
UACC-62 melanoma = test system: UACC-62 melanoma
LOX IMVI melanoma = test system: LOX IMVI melanoma
SK-MEL-28 melanoma = test system: SK-MEL-28 melanoma
U251 CNS = test system: U251 CNS

Measured: growth

C=CCn1c(SCC(=O)Nc2ccc(C(=O)/C=C/c3ccc(Cl)cc3)cc2)nnc1-c1ccc(Cl)cc1
inactive: DU-145 prostate 100% | K-562 leukemia 72.5% | MALME-3M melanoma 93.2% | MDA-MB-231 breast 86.4% | RXF 393 renal 99.9% | SF-268 CNS 82.7% | SF-539 CNS 99.2% | UACC-257 melanoma 99% | M14 melanoma 95.5% | HCT-15 colon 77.2% | HT29 colon 92.8% | SNB-75 CNS 73.8% | SNB-19 CNS 91.1% | PC-3 prostate 69.9% | SK-MEL-5 melanoma 90.6% | UACC-62 melanoma 71.2% | LOX IMVI melanoma 89.9% | SK-MEL-28 melanoma 104%

CCOC(=O)c1ccc(NC(=O)NC2=NCCS2)cc1
inactive: K-562 leukemia 58.6% | MDA-MB-231 breast 51.8% | SF-268 CNS 40.4% | UACC-257 melanoma 80.5% | M14 melanoma 34.9% | HCT-15 colon 59.3% | HT29 colon 106% | SNB-75 CNS 21.5% | SNB-19 CNS 54.3% | U251 CNS 26.6% | PC-3 prostate 16% | LOX IMVI melanoma 92.4% | SK-MEL-28 melanoma 87.3%
active: DU-145 prostate 0.751% | MALME-3M melanoma 8.27% | RXF 393 renal -15.3% | SF-539 CNS 1.9%

CCCCNCCC(O)c1cc2ccc(C(F)(F)F)cc2c2cc(C(F)(F)F)ccc12 (configuration not stated)
active: DU-145 prostate -93.4% | K-562 leukemia -72.1% | MALME-3M melanoma -59.5% | MDA-MB-231 breast -73.3% | RXF 393 renal -90.8% | SF-268 CNS -88% | SF-539 CNS -81.8% | UACC-257 melanoma -75.5% | M14 melanoma -84.6% | HCT-15 colon -65.2% | HT29 colon -84.8% | SNB-75 CNS -90.5% | SNB-19 CNS -76.6% | PC-3 prostate -85.2% | SK-MEL-5 melanoma -87.6% | UACC-62 melanoma -84.3% | LOX IMVI melanoma -71.2% | SK-MEL-28 melanoma -87.7%

C/C(=N\NC(=S)N1CCCCC1)c1ccccn1
active: K-562 leukemia 2.29% | MALME-3M melanoma 5.96% | RXF 393 renal -17.6% | SF-268 CNS 8.38% | SF-539 CNS 5.37% | UACC-257 melanoma -2.18% | M14 melanoma -33.4% | HT29 colon 8.66% | U251 CNS 3.98% | PC-3 prostate 9.88% | SK-MEL-5 melanoma -33.2%
inactive: DU-145 prostate 28.3% | MDA-MB-231 breast 24.7% | HCT-15 colon 22.1% | SNB-75 CNS 28.8% | SNB-19 CNS 22.9% | LOX IMVI melanoma 13.4% | SK-MEL-28 melanoma 37%

COc1cc2c(cc1OC)C(=O)C(Br)CC2 (configuration not stated)
active: MALME-3M melanoma 3.69% | LOX IMVI melanoma -0.506%
inactive: DU-145 prostate 31.5% | K-562 leukemia 16.5% | MDA-MB-231 breast 42.6% | RXF 393 renal 40.8% | SF-268 CNS 64.6% | SF-539 CNS 68.2% | UACC-257 melanoma 56.7% | M14 melanoma 32% | HCT-15 colon 17.5% | HT29 colon 24.1% | SNB-75 CNS 53% | SNB-19 CNS 85.3% | U251 CNS 54% | PC-3 prostate 31.2% | SK-MEL-5 melanoma 53.2% | SK-MEL-28 melanoma 67.7%

COc1cc(NCCCCC(C)N)c2nccc(C)c2c1 (configuration not stated)
inactive: DU-145 prostate 111% | K-562 leukemia 80.4% | MALME-3M melanoma 98% | MDA-MB-231 breast 62.9% | RXF 393 renal 89.8% | SF-268 CNS 100% | SF-539 CNS 83.9% | UACC-257 melanoma 107% | M14 melanoma 95.4% | HCT-15 colon 93.9% | HT29 colon 76.3% | SNB-75 CNS 72% | SNB-19 CNS 94.6% | U251 CNS 93% | PC-3 prostate 66% | UACC-62 melanoma 91.1% | LOX IMVI melanoma 92.7% | SK-MEL-28 melanoma 99.3%

Cc1ccc(N2C3c4ccccc4N(S(=O)(=O)c4ccc(C)cc4)C2c2ccccc2N3S(=O)(=O)c2ccc(C)cc2)cc1
inactive: DU-145 prostate 104% | K-562 leukemia 90.4% | MALME-3M melanoma 97.9% | MDA-MB-231 breast 94.3% | RXF 393 renal 121% | SF-268 CNS 107% | SF-539 CNS 95.4% | UACC-257 melanoma 102% | M14 melanoma 110% | HCT-15 colon 94.9% | HT29 colon 101% | SNB-75 CNS 89.5% | SNB-19 CNS 111% | U251 CNS 91.8% | PC-3 prostate 90.4% | UACC-62 melanoma 99.6% | LOX IMVI melanoma 98.7% | SK-MEL-28 melanoma 99.3%

O=C(Oc1c(Cl)c(Cl)c(Cl)c(Cl)c1Cl)C1CCCN1C(=O)OCc1ccccc1 (configuration not stated)
inactive: DU-145 prostate 60.9% | K-562 leukemia 17.3% | MALME-3M melanoma 72.3% | MDA-MB-231 breast 69.1% | RXF 393 renal 92.2% | SF-268 CNS 42.2% | SF-539 CNS 50.5% | UACC-257 melanoma 82.1% | M14 melanoma 78.9% | HCT-15 colon 15.4% | HT29 colon 89.1% | SNB-75 CNS 36.4% | SNB-19 CNS 26.2% | PC-3 prostate 10.7% | SK-MEL-5 melanoma 76.2% | UACC-62 melanoma 75.2% | LOX IMVI melanoma 64.8% | SK-MEL-28 melanoma 99%

N#Cc1c(N)c(C(=O)c2ccc3c(c2)OCCO3)n2c1CCCC2
active: K-562 leukemia 0.198% | MALME-3M melanoma -8.49% | HT29 colon 5.44% | SNB-75 CNS -1.33%
inactive: DU-145 prostate 45.2% | MDA-MB-231 breast 52.3% | RXF 393 renal 31.4% | SF-268 CNS 36.9% | SF-539 CNS 24.2% | UACC-257 melanoma 45.9% | M14 melanoma 19.4% | HCT-15 colon 20.9% | SNB-19 CNS 53.7% | PC-3 prostate 23% | SK-MEL-5 melanoma 22.8% | UACC-62 melanoma 38% | LOX IMVI melanoma 32.2% | SK-MEL-28 melanoma 44%

Fc1[nH]nc2ccc([C@@H]3Nc4ccc5[nH]ncc5c4[C@H]4C5CCC(C5)[C@@H]34)cc12 (some centres not stated)
inactive: DU-145 prostate 15.1% | K-562 leukemia 15.1% | MALME-3M melanoma 48.5% | MDA-MB-231 breast 46.2% | SF-268 CNS 57.5% | UACC-257 melanoma 82.2% | M14 melanoma 21.2% | HCT-15 colon 34.5% | SNB-19 CNS 36.6% | U251 CNS 25.8% | PC-3 prostate 27.8% | UACC-62 melanoma 27.5% | LOX IMVI melanoma 48.3% | SK-MEL-28 melanoma 54.8%
active: RXF 393 renal -6.05% | SF-539 CNS -15.9% | HT29 colon 8.7% | SNB-75 CNS -14.8%

O=C(NNC(=S)Nc1ccccc1)c1ccc(Nc2ncnc3c2cnn3-c2cccc(Br)c2)cc1
inactive: DU-145 prostate 107% | K-562 leukemia 112% | MALME-3M melanoma 101% | MDA-MB-231 breast 110% | RXF 393 renal 99.6% | SF-268 CNS 95.4% | SF-539 CNS 98.5% | UACC-257 melanoma 114% | M14 melanoma 100% | HCT-15 colon 110% | HT29 colon 105% | SNB-75 CNS 80% | SNB-19 CNS 101% | PC-3 prostate 93.5% | SK-MEL-5 melanoma 100% | UACC-62 melanoma 94.6% | LOX IMVI melanoma 97.3% | SK-MEL-28 melanoma 110%

C/C(=C\C(=N\N=C(N)N)c1ccc(Cl)cc1)c1ccc(Cl)cc1
active: DU-145 prostate -91.4% | K-562 leukemia -51.7% | MALME-3M melanoma -64.6% | MDA-MB-231 breast -73.1% | RXF 393 renal -95.8% | SF-268 CNS -89.2% | SF-539 CNS -73.7% | UACC-257 melanoma -72.5% | M14 melanoma -79.7% | HCT-15 colon -69.5% | HT29 colon -70.1% | SNB-75 CNS -82.9% | SNB-19 CNS -79.8% | U251 CNS -93% | PC-3 prostate -80% | SK-MEL-5 melanoma -98.7% | LOX IMVI melanoma -59.1% | SK-MEL-28 melanoma -81%

CC(C)OC(=O)c1ccc([N+](=O)[O-])cc1
inactive: DU-145 prostate 116% | K-562 leukemia 117% | MALME-3M melanoma 131% | MDA-MB-231 breast 102% | RXF 393 renal 116% | SF-268 CNS 119% | SF-539 CNS 112% | UACC-257 melanoma 101% | M14 melanoma 108% | HCT-15 colon 107% | HT29 colon 102% | SNB-75 CNS 111% | SNB-19 CNS 109% | U251 CNS 106% | PC-3 prostate 102% | SK-MEL-5 melanoma 106% | LOX IMVI melanoma 98% | SK-MEL-28 melanoma 110%

O=[N+]([O-])c1cccc(N=C(Nc2cccc([N+](=O)[O-])c2)c2ccccc2)c1
inactive: DU-145 prostate 98.2% | K-562 leukemia 45% | MALME-3M melanoma 79.7% | MDA-MB-231 breast 83.9% | RXF 393 renal 82% | SF-268 CNS 96.6% | SF-539 CNS 87.1% | UACC-257 melanoma 92.4% | M14 melanoma 85.7% | HCT-15 colon 68.3% | HT29 colon 47.5% | SNB-75 CNS 84.2% | SNB-19 CNS 92.4% | U251 CNS 82.6% | PC-3 prostate 51.6% | SK-MEL-5 melanoma 70.5% | LOX IMVI melanoma 97% | SK-MEL-28 melanoma 96.3%

O=C(O)C1[S][Sb]([CH](C(=O)O)[CH](C(=O)O)[Sb]2[S]C(C(=O)O)C(C(=O)O)[S]2)[S]C1C(=O)O (configuration not stated)
active: SK-MEL-5 melanoma 3.78% | LOX IMVI melanoma 8.37%
inactive: DU-145 prostate 97.1% | K-562 leukemia 76% | MALME-3M melanoma 31.3% | MDA-MB-231 breast 88.2% | RXF 393 renal 103% | SF-268 CNS 104% | SF-539 CNS 76.3% | UACC-257 melanoma 89.3% | M14 melanoma 74.5% | HCT-15 colon 87.6% | HT29 colon 80.8% | SNB-75 CNS 83.8% | SNB-19 CNS 92.9% | PC-3 prostate 83.4% | UACC-62 melanoma 89.2% | SK-MEL-28 melanoma 61.1%

C/C(CC(=O)NNc1ccc([N+](=O)[O-])cc1)=N\Nc1ccc([N+](=O)[O-])cc1
inactive: DU-145 prostate 62.1% | K-562 leukemia 12.9% | MALME-3M melanoma 93.4% | MDA-MB-231 breast 47% | RXF 393 renal 118% | SF-268 CNS 83.8% | SF-539 CNS 68.2% | UACC-257 melanoma 99.6% | M14 melanoma 25.5% | HCT-15 colon 49.6% | HT29 colon 71.4% | SNB-75 CNS 97.3% | SNB-19 CNS 104% | U251 CNS 78.5% | PC-3 prostate 54.7% | SK-MEL-5 melanoma 59.4% | LOX IMVI melanoma 70.3% | SK-MEL-28 melanoma 114%
